# The whole screen tested about 360,000 compounds, of which about 17,000 (4.7%) were called active. About 5% were inconclusive and are not listed. Cut-off read from the data, not from the text of the source: active = activity change below about -50%; inconclusive = mostly about -30% to -49%; inactive = weaker than that. Many of the other results were omitted from the sample, so actives are more common in it than they were.
# Assay: qHTS for Inhibitors of Inflammasome Signaling: IL-1-beta AlphaLISA Primary Screen
# Details: THP-1 LPS/ATP IL-1B secretion, 16 h; at 57.5 µM, stronger effect = lower value
# How it was run: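 Secreted IL-1B measured by AlphaLISA bead assay after 16 h compound exposure of THP-1 cells; compounds (final up to 57.5 uM) added 1 h before LPS (250 ng/mL) and ATP (1.25 mM) stimulation; lower signal means less secretion.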
# % is set by controls: 0 for no effect and ±100 for the full control effect.
row,Compound,activity change
1,CC(C)OCCCNc1ncnc2c1[nH]c1ccc(F)cc12,-71% (active)
2,CC(Nc1nc(N2CCN(CCO)CC2)nc2ccccc12)c1ccccc1 (stereo not drawn),-90.7% (active)
3,Cc1ccc(NC(=O)CN2CCc3ccccc3C2)cc1,7.54% (inactive)
4,C=CCN(N=Nc1cccc([N+](=O)[O-])c1)c1cccc([N+](=O)[O-])c1,-16.1% (inactive)
5,COc1ccc([C@H]2N[C@]3(CCCN(CC4CCCCC4)C3=O)[C@H]3C(=O)N(C)C(=O)[C@@H]23)cc1,-15% (inactive)
6,CN(CC(=O)O)C(=O)c1ccccc1,19.1% (inactive)
7,Cc1ccccc1C(=O)OC1OC(=O)C(Cl)=C1Nc1ccccc1 (stereo not drawn),-17.8% (inactive)
8,CC(C)(C)OC(=O)N(Cc1ccccc1)Cc1ccc(OCc2cccc(NC(=O)c3ccccc3)c2)cc1,9.51% (inactive)
9,CCn1ccnc1CN(C)C(=O)c1cc(COc2ccc(-n3cncn3)cc2)on1,21.7% (inactive)
10,O=C(C(=O)N1CCC(c2ccccc2)CC1)c1ccccc1,27.9% (inactive)
11,CCCNC(=O)c1cc(C2CCCCN2S(=O)(=O)c2ccc(C#N)cc2)on1 (stereo not drawn),-18.6% (inactive)
12,COC(=O)c1ccc2nc(-c3cccc(Br)c3)c(Cc3ccc(OC)cc3C)n2c1,2.21% (inactive)
13,O=C(Nc1ccc(S(=O)(=O)Nc2nccs2)cc1)c1cccc(S(=O)(=O)N2CCOCC2)c1,0% (inactive)
14,CCn1ncc(C2=NOC(C(=O)N3CCN(c4ccccc4)CC3)C2)c1C (stereo not drawn),3.63% (inactive)
15,Cc1ccc(NC(=O)CCCNC(=O)c2ccc(Cl)cc2)cc1S(=O)(=O)N1CCCCC1,-6.38% (inactive)
16,COc1ccc(C2CC(c3cccs3)=NN2C(=O)COC(=O)c2cc3ccccc3cc2O)cc1OC (stereo not drawn),12.7% (inactive)
17,CC(=O)Nc1cnc(-c2ccc(O)cc2C)cn1,-15.7% (inactive)
18,CCOc1ccc(C(=O)Nc2cccc(SC)c2)cc1,-79.8% (active)
19,COc1ccc(NS(=O)(=O)c2cc(C(=O)Nc3ccccc3C(=O)O)ccc2C)cc1,11.7% (inactive)
20,Cc1cccc(CN2CCN(C3CN(Cc4ccccc4)S(=O)(=O)C3)CC2)c1 (stereo not drawn),5.62% (inactive)
21,Cc1[nH]c2ccccc2c1/C=C(/C#N)C(=O)NC(C)C,-99.8% (active)
22,COc1ccc(C(C#N)=C2C=CC(=NO)c3ccccc32)cc1,-24.6% (inactive)
23,COC(=O)c1ccc2c(=O)n(CCN3CCOCC3)c(SCC(=O)Nc3cccc(OC)c3)nc2c1,-19.5% (inactive)
24,OCC(CO)(CO)NCc1ccc(-c2ccccc2)cc1,6.61% (inactive)

row,Compound,activity change
1,CC1(C(=O)NS(=O)(=O)Cc2cccc(Cl)c2)CCN1C(=O)Cc1ccccc1 (stereo not drawn),3.48% (inactive)
2,COCCNC(=S)N1CCN(C)CC1,26.6% (inactive)
3,Cc1ccc(S(=O)(=O)N2CCC(=O)N([C@H](COCc3ccccc3)Cc3ccccc3)CC2)cc1,13.2% (inactive)
4,Cc1ccc(C)c(S(=O)(=O)N2CCN(c3ncnc4sccc34)CC2)c1,-53.3% (active)
5,Cc1cc(Br)cn2c(Cc3cccc(F)c3)c(-c3cccc(Br)c3)nc12,25.5% (inactive)
6,O=C1Nc2ccccc2-n2nnnc2C1N1CCN(c2cccc(C(F)(F)F)n2)CC1 (stereo not drawn),-29.2% (inactive)
7,Cc1cccc(-c2nc(Nc3ccc(O)cc3)c3ccccc3n2)c1,-81.3% (active)
8,COc1ccc(/C=C/C(=O)c2ccc(OC)cc2O)cc1,-98.1% (active)
9,O=C(CN1CCCCCC1)NCCN1C(=O)S/C(=C\c2ccccc2Cl)C1=O,-15.4% (inactive)
10,COc1ccc(-c2nc3ccc(Br)cn3c2Cc2ccc(C)cc2)cc1OC,-15.5% (inactive)
11,CSc1nnc2c(n1)OC(c1cn(C)c3ccccc13)N(C(C)=O)c1ccccc1-2 (stereo not drawn),0.333% (inactive)
12,O=C(Nc1ccc(Cl)cc1)Nc1ccc(C(=O)N2CCOCC2)cc1,-29.9% (inactive)
13,NC(N)=Nc1nc(-c2ccccc2)c2cc(Cl)ccc2n1,-81.6% (active)
14,O=C(OCc1cc(Cl)ccc1OC(F)F)c1cccnc1,26% (inactive)
15,Cc1cc(C)cc(C(=O)NC(CC(N)=O)c2ccc(N3CCC(N4CCCCC4)CC3)c([N+](=O)[O-])c2)c1 (stereo not drawn),-16.2% (inactive)
16,COc1cc(/C=C/C(=O)OCC(=O)Nc2cccc(Oc3ccccc3)c2)ccc1O,15.2% (inactive)
17,CCCCCCCNC(=O)C1(CC2CC(c3cccc(Br)c3)=NO2)CCN(C(=O)c2cc(OCC)c(OCC)c(OCC)c2)CC1 (stereo not drawn),-24.2% (inactive)
18,COc1cc2[nH]c(O)c(C=O)c2cc1OC,-8.17% (inactive)
19,Cc1nn(C)c(C)c1NS(=O)(=O)c1ccc(OC(F)(F)F)cc1,63% (inactive)
20,O=C(Oc1cccc(C(=S)N2CCOCC2)c1)c1cccc(Cl)c1,-5.21% (inactive)
21,Cc1ccc(-c2ccc(CN3C(C(C)C)C(=O)N(Cc4cn(CCC5OCCCO5)nn4)CCS3(=O)=O)cc2)cc1 (stereo not drawn),13% (inactive)
22,COc1ccc(NC(=O)CSc2nnnn2-c2cccc(OC)c2)cc1,-9.12% (inactive)
23,Cc1ccc(Nc2ccccc2N)cc1,-70% (active)
24,O=C(Cc1cccc2ccccc12)NNC(=O)Nc1ccc(Cl)cc1,-50% (active)

# — PubChem BioAssay AID743279 (National Center for Advancing Translational Sciences (NCATS), 2014)
